# Where “and” joins values, the source holds several entries; their conditions need not be identical. Equal values may be shown once. Among all 310,000 compounds or so, about 17,000 (5.5%) were called active. Not shown: some 11% with an inconclusive outcome. The call rests on the fitted dose curve; in most records, active means well fitted inhibition curve with a large enough effect; inconclusive means small, poorly fitted or top-dose-only effect, or effect the other way; inactive means no such curve, though single readings can be large or run the other way. For the sample, actives were picked, then their nearest neighbours and some compounds at random. The source holds several records for some structures; these can differ, active in one and inactive in another.
# Biological target: Nuclear receptor ROR-gamma (Mus musculus) (UniProt P51450)
# Sequence (P51450 whole entry, looked up): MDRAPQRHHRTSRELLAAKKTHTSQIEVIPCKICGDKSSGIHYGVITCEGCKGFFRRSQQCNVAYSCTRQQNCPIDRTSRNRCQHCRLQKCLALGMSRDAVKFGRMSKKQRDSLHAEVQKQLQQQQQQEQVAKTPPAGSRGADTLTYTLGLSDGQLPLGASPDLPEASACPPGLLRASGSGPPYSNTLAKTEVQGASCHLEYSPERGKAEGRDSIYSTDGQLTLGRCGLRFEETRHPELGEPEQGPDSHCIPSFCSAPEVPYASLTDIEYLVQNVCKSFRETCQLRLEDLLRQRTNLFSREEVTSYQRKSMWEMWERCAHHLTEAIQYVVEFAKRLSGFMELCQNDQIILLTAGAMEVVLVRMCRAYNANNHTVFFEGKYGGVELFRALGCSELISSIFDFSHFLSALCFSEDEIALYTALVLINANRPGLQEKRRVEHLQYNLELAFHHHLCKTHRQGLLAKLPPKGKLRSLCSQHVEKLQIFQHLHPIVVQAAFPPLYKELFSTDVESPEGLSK
# Experiment: qHTS for inhibitors of ROR gamma transcriptional activity; further: nearly all actives have a fitted effect of over 60% in size
# Conditions: Drosophila S2 Gal4-RORgamma UAS-luciferase reporter, 20 h; series mostly up to 53.6 µM; activity change, negative = inhibition: at the top concentration
# Text: NIH Molecular Libraries Probe Production Network [MLPCN] NIH Chemical Genomics Center [NCGC] MLPCN Grant: R03 DA026211-01 Assay Provider: Dan Littman, New York University Assay Overview: The retinoic acid-related orphan receptor (ROR) gamma is a transcription factor that has a central role in the differentiation of Th17 cells, a subset of T helper cells that secrete the inflammatory cytokines IL-17, IL-17F, and IL-22. Th17 cells have been implicated in graft versus host disease, autoimmune disease and asthma. ROR gamma is induced in naive T helper cells in the presence of TGF-beta combined with IL-6, IL-21, or IL-23, and thereafter directs the expression of the Th17 lineage cytokines. To study the mechanism of action of ROR gamma, an insect cell-based assay was screened. This Drosophila Schneider cell line was stably transfected with two vectors: a gene expressing a fusion of the Gal4 DNA binding domain and ROR gamma transactivation domain under the control of the metallothionine promoter and a Photinus luciferase reporter regulated by the Gal4 binding site enhancer, UAS. […] Small molecule inhibitors of ROR gamma activity are detected by a decrease in luciferase reporter activity.
# Assay Protocol Summary: For screening, 600 cells in 4 uL/well were dispensed into white solid 1536-well plates (Grenier) using a solenoid-based dispenser. Following transfer of 23 nL compound or DMSO vehicle by a pin tool, the plates were incubated 1 hr at ambient temperature, and 1 uL/well copper sulfate (700 uM final concentration) was added. The plates were centrifuged 15 s at 1000 RPM and incubated 20 hr at ambient temperature. After addition of 1.5 uL Photinus luciferase detection reagent, the plates were incubated 10 min at ambient temperature and then read by an ViewLux (Perkin Elmer) to detect luminescence. Keywords: NIH Roadmap, MLPCN, MLI, MLSMR, qHTS, NCGC, qHTS, nuclear hormone receptor, retinoic acid-related orphan receptor, ROR gamma
# On the % scale 0 is the no-effect control and ±100 the full control effect; potency means the concentration at half of the fitted maximal effect.
Structure (SMILES),"activity change, negative = inhibition",Potency
N[C@H](Cc1o[nH]c(=O)c1Cl)C(=O)O,1.57% (inactive),–
O=c1oc2ccccc2c(O)c1C(c1ccccc1O)c1c(O)c2ccccc2oc1=O,-16.8% (inactive),–
COc1ccc(C2Oc3c(I)c(OC)cc(OC)c3CC2O)cc1OC (stereo not given),12.7% (inactive),–
c1ccc2sc(C3CCCNC3)nc2c1 (stereo not given),1.38% (inactive),–
COc1cc(-n2c(=S)[nH]c3ccc(C)cc3c2=O)c(Cl)cc1Cl,–,2.51 µM (active)
C=CCN1CCC23c4c5ccc(O)c4O[C@H]2C(=O)CC[C@@]3(O)C1C5 (stereo not given in full),14.1% [at 10 µM] (inactive),–
CNC(C)[C@@H](O)c1ccccc1 (stereo not given in full),-6.04% (inactive),–
Cc1ncsc1CCCl,–,inactive
CCC(=NCc1ccco1)c1c(O)n(Cc2ccccc2)c(=O)[nH]c1=O,33.4% (inactive),–
CN[C@@H]1C[C@H]2O[C@@](C)([C@@H]1OC)n1c3ccccc3c3c4c(c5c6ccccc6n2c5c31)C(=O)NC4,-41% [at 10 µM] (inactive),–
CC(C)(Cc1c[nH]c2ccc(Cl)cc12)NCCOc1ccccc1OCC1CC1,–,12.6 µM (active)
COc1ccccc1-c1[se]c2ccccc2c1I,17.7% (inactive),–
c1ccc(N2CC[C@@]3(CCCNC3)C2)nc1,-12.7% (inactive),–
c1csc(CN2CCCC3(CCNCC3)C2)n1,-23.1% (inactive),–
COc1ccc(C2N3CC(C)(C)CN23)cc1 (stereo not given),17.3% (inactive),–
Cc1nc2ccccn2c1P(=S)(N1CCCCC1)N1CCCCC1,–,7.08 µM (active)
C[C@@H]1C[C@@H]2O[C@H]2/C=C\C=C\C(=O)Cc2c(Cl)c(O)cc(O)c2C(=O)O1,–,10 µM (active)
c1ccc(CCCCN2CCC(c3ccccc3)CC2)cc1,-10.4% (inactive),–
CC(C)(c1ccc(OC[C@@H]2CO2)cc1)c1ccc(OC[C@H]2CO2)cc1,-11.2% (inactive),–
c1ccc2sc(N3CCNCC3)nc2c1,-0.416% (inactive),–
Nc1ccc(-c2ccc(N)c(N)c2)cc1N,12.8% (inactive),–
CC(=O)OC1C2CCC3C1(CC(O)[C@@]1(O)[C@@H](CC(O)C1(C)C)[C@]3(C)O)C[C@@]2(C)O (stereo not given in full),23.2% (inactive),–
CN(C)C[C@H]1CCCC[C@]1(O)c1cccc(O)c1,-2.52% (inactive),–
O=C(Nc1cccc(F)c1)N1CC[C@@]2(CCCN(C(=O)Oc3ccccc3)C2)C1,-0.0221% (inactive),–
N#Cc1c(Cl)c(Cl)c(Cl)c(C#N)c1Cl,–,2.51 µM (active)

Structure (SMILES),"activity change, negative = inhibition",Potency
CCC1(c2ccccc2)C(=O)NC(=O)N(C)C1=O (stereo not given),20.7% (inactive),–
C[C@]12O[C@H](C[C@@]1(O)C(=O)O)n1c3ccccc3c3c4c(c5c6ccccc6n2c5c31)CNC4=O,13.2% (inactive),–
CCN1C[C@]2(COC)C(O)C[C@H](OC)[C@@]34C5C[C@]6(O)C(OC)C(O)[C@](OC(C)=O)(C5C6OC(=O)c5ccccc5)C(C(OC)C23)C14 (stereo not given in full),-0.118% (inactive),–
C[C@H]1CC[C@@]2(NC1)O[C@@H]1C[C@H]3[C@@H]4CC=C5C[C@@H](O)CC[C@]5(C)[C@@H]4CC[C@]3(C)[C@@H]1[C@@H]2C,0.0152% [at 16.9 µM] (inactive),–
CCCCCCCCCCCCN=C(N)N,15.1% (inactive),–
N#Cc1cc(Br)c(O)c(Br)c1,29.7% (inactive),–
c1ccc(CN2CC[C@@]3(CCCNC3)C2)cc1,-4.86% (inactive),–
O=C(N/N=C/c1c(O)n(C2CC2)c(=S)[nH]c1=O)c1ccccc1,–,14.1 µM (active)
CN1CCCC(=C(c2cccs2)c2cccs2)C1,0.594% (inactive),–
Clc1ccc([C@@H]2C[C@H]3CC[C@@H]2N3)cn1,24.9% (inactive),–
C[C@@]12CC[C@H]3[C@@H](CC[C@]4(O)C[C@H](O)CC[C@@]34C=O)[C@]1(O)CC[C@@H]2C1=CC(=O)OC1,15.8% [at 16.9 µM] (inactive),–
CC(C)(C)C(O)(CCc1ccc(Cl)cc1)Cn1cncn1 (stereo not given),3.39% (inactive),–
BrC1C(Br)C(Br)C(Br)C(Br)C1Br (stereo not given),–,5.01 µM (active)
CCOc1cccc(=NC2CCCCC2)c2c(C)[nH]c(C)c12,-1.6% (inactive),–
C[C@@H]1C[C@H]2CC[C@H](O2)[C@H](C)C(=O)O[C@@H](C)C[C@@H]2CC[C@@H](O2)[C@@H](C)C(=O)O[C@H](C)C[C@H]2CC[C@H](O2)[C@H](C)C(=O)O[C@@H](C)C[C@@H]2CC[C@@H](O2)[C@@H](C)C(=O)O1,–,0.891 µM (active)
Cc1cc(C)cc(C(=O)N(CCc2ccccc2)C2=CC3CCC(C2)N3C)c1 (stereo not given),–,12.6 µM (active)
CC1=CC(=O)C2=C(C)C[C@H](O)[C@H]3[C@H](C)C(=O)O[C@@H]3C12 (stereo not given in full),2.61% (inactive),–
CCCCCn1c(=O)c(C(=O)NCc2ccccc2)c(O)c2ccccc21,–,12.6 µM (active)
O=C1C2CCN(CC2)C1(CO)CO,–,inactive and 25.1 µM (active)
C/C(=C\C=C/[C@@H](C)C(=O)O)[C@H]1CN[C@H](C(=O)O)[C@@H]1CC(=O)O,-22.1% (inactive),–
C=CCSSCC=C,-7.73% (inactive),–
O=c1[nH]c(=O)n(-c2ccccc2)c(O)c1C=NC12CN3CN(CN(C3)C1)C2,-4.47% (inactive),–
COc1ccc(CN2CCN(c3ccccc3F)CC2)c(OC)c1,9% (inactive),–
CN1CCN(c2cc(N3CCNCC3)ccc2[N+](=O)[O-])CC1,15% (inactive),–
N#CCCCl,–,inactive
